Assay outcomes (PubChem)
Sampled rows, rich in hits. Any-hit rate of the full collection: about 3.5%.
Anthrax LF inh2 = inhibitors of Bacillus anthracis lethal factor protease; multiplex microsphere protease cleavage assay, LF; AID 588501; inhibition, % at 10 µM; actives 0.12% (n = 360,000); P15917; also: plate controls were buffer without enzyme for full effect and enzyme alone for no effect
Target sequence (P15917 whole entry, looked up): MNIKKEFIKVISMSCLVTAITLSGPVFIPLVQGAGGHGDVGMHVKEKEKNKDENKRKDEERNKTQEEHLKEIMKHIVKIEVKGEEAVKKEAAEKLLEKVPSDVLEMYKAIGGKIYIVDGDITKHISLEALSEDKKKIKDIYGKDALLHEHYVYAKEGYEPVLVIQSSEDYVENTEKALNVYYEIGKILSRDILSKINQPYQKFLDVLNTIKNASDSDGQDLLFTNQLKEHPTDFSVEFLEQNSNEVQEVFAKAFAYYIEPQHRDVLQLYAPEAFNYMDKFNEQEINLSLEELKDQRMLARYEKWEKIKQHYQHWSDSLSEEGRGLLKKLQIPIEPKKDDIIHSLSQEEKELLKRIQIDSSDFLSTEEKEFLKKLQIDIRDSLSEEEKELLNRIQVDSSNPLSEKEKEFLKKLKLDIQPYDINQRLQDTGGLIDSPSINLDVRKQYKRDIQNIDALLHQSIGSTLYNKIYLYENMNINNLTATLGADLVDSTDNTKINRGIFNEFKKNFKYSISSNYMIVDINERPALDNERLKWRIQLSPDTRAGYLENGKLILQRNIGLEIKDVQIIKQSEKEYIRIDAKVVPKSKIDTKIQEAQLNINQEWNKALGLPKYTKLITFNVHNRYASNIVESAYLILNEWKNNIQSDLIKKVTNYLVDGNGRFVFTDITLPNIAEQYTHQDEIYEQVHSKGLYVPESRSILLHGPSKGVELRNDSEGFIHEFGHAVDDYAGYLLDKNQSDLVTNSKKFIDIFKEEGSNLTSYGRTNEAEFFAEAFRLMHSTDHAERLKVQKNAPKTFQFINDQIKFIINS
BoNT A protease = BoNT A light chain protease inhibition | actives 0.17% (n = 360,000) | inhibition, % at 10 µM | AID 588499 | multiplex microsphere protease substrate cleavage, flow cytometry; also: plate controls were buffer without enzyme for full effect and enzyme alone for no effect
BoNT F protease = inhibitors of Botulinum neurotoxin F light chain protease; Multiplex microsphere protease cleavage assay, flow cytometry; inhibition, % at 10 µM; actives 0.22% (n = 360,000); AID 588497; in the data active = inhibition above about 35%, passing the limit was not always enough; inconclusive = no clear call, values can overlap the other calls; also: plate controls were buffer without enzyme for full effect and enzyme alone for no effect
Autofluor counter = flagged as autofluorescent in microsphere protease counterscreen | compound autofluorescence counterscreen, microsphere flow cytometry; stronger effect = higher value | fluorescence intensity (test concentration not listed) | actives 3.1% (n = 360,000); in the data active = fluorescence intensity above about 16000; inconclusive = no clear call, values can overlap the other calls
Active calls of the source: *. Rule as the data show it, unless noted: active = inhibition above about 30%; inconclusive = no clear call, values can overlap the other calls; inactive = below that.

Results for Oc1ccc(C(=S)N2CCCCC2)cc1Cl ?
Anthrax LF inh2: -1.9; BoNT A protease: -1.6; BoNT F protease: -5.8; Autofluor counter: 24104*

Results for CCOC(=O)C1=C(C)NC(C)=C(C(=O)OCC)C1/C=C/c1ccccc1 ?
Anthrax LF inh2: 0.6; BoNT A protease: 2.8; BoNT F protease: 2.3; Autofluor counter: 22125*

How did COc1ccc(CN2C(=O)CCC2(C)c2nnnn2-c2ccc3c(c2)OCCO3)cc1 (centres undefined) do in these assays?
Anthrax LF inh2: -6.5; BoNT A protease: -0.5; BoNT F protease: -16.3; Autofluor counter: 6163

Results for CCSc1nc2c(sc3ccccc32)c(=O)n1C(C)C ?
Anthrax LF inh2: -0.1; BoNT A protease: 0.8; BoNT F protease: 0.0; Autofluor counter: 23016*

Results for Cc1ccc(C)c(Cn2nnc3c(=O)[nH]c(C4CCCN(C(=O)CC(C)C)C4)nc32)c1 (centres undefined) ?
Anthrax LF inh2: -8.5; BoNT A protease: 4.6; BoNT F protease: 0.0; Autofluor counter: 21556*

What do the screens show for `COc1ccc(NC(=O)C(NC(C)=O)C(=O)Nc2ccc(F)cc2)cc1` (centres undefined)?
Anthrax LF inh2: 5.4; BoNT A protease: -1.3; BoNT F protease: -16.4; Autofluor counter: 3949

How did CC(C)(C)NC(=O)CSc1nc2ccc(Nc3nc(N4CCOCC4)nc(N4CCOCC4)n3)cc2s1 do in these assays?
Anthrax LF inh2: -2.3; BoNT A protease: -0.2; BoNT F protease: 2.4; Autofluor counter: 2655

What do the screens show for `CC(C)=NNc1nc(-c2ccccc2)cs1`?
Anthrax LF inh2: -0.4; BoNT A protease: 1.3; BoNT F protease: -3.2; Autofluor counter: 2266

How did c1ccc2c(c1)ccn1c(Cc3ccsc3)c(C3CCCCC3)nc21 do in these assays?
Anthrax LF inh2: -5.8; BoNT A protease: 0.9; BoNT F protease: -0.2; Autofluor counter: 6727

What do the screens show for `Cc1ccc(C)c2[nH]c(=O)c(C(c3nnnn3Cc3ccccc3)N3CCc4ccccc4C3)cc12` (centres undefined)?
Anthrax LF inh2: 3.6; BoNT A protease: inconclusive; BoNT F protease: 1.4; Autofluor counter: 22367*

How did CCC(=O)c1cn(Cc2ccccc2C#N)c2ccccc12 do in these assays?
Anthrax LF inh2: -0.1; BoNT A protease: -1.7; BoNT F protease: -1.3; Autofluor counter: 23775*

Results for CCOC(=O)c1sc(-c2ccc(F)cc2)cc1N ?
Anthrax LF inh2: -2.1; BoNT A protease: -4.9; BoNT F protease: -9.1; Autofluor counter: 25606*

How did COc1cccc(C(=O)NC2=NCCS2)c1OC do in these assays?
Anthrax LF inh2: -7.4; BoNT A protease: inconclusive; BoNT F protease: -1.0; Autofluor counter: 19499*

Results for CC(C)CN(C(=O)CN(C)CC(=O)Nc1ccccc1C#N)c1c(N)n(CC(C)C)c(=O)[nH]c1=O ?
Anthrax LF inh2: -1.7; BoNT A protease: 0.1; BoNT F protease: -0.5; Autofluor counter: 3489

How did COc1cccc(C(=O)NC2CCSC2=O)c1 (centres undefined) do in these assays?
Anthrax LF inh2: -1.5; BoNT A protease: 0.9; BoNT F protease: -1.2; Autofluor counter: 19865*

Results for O=c1c2ccccc2nc(-c2ccco2)n1Cc1ccccc1 ?
Anthrax LF inh2: -1.5; BoNT A protease: 0.8; BoNT F protease: 11.7; Autofluor counter: 10483

What do the screens show for `COc1ccc2c(c1)C(=O)C1(CC2)OC1c1cccnc1` (centres undefined)?
Anthrax LF inh2: 2.3; BoNT A protease: -0.6; BoNT F protease: -6.4; Autofluor counter: 4353

Results for CCN(CC)c1ccc(NC(=O)CCS(=O)(=O)c2ccc(Br)cc2)c(C)c1 ?
Anthrax LF inh2: -4.0; BoNT A protease: 1.4; BoNT F protease: 30.0; Autofluor counter: 3803

Results for COc1ccc(NC(=O)CSc2ccc3c4c(cccc24)C(=O)c2ccccc2-3)cc1 ?
Anthrax LF inh2: 14.4; BoNT A protease: 22.8; BoNT F protease: 8.0; Autofluor counter: 9656

What do the screens show for `O=S1(=O)CCN(Cc2cccnc2)CC1`?
Anthrax LF inh2: -4.0; BoNT A protease: -0.3; BoNT F protease: 5.7; Autofluor counter: 2929

Results for Cc1cccc(Nc2nc(N)nc(CN3CCN(c4ccccc4)CC3)n2)c1 ?
Anthrax LF inh2: -3.1; BoNT A protease: inconclusive; BoNT F protease: -5.3; Autofluor counter: 23528*

How did COc1cccc(C(=O)Nc2ccc(NC(C)=O)cc2)c1 do in these assays?
Anthrax LF inh2: -3.8; BoNT A protease: inconclusive; BoNT F protease: -0.8; Autofluor counter: 22073*

Results for CCOc1ccc(C2C(C#N)=C(N)SC(N)=C2C#N)c(OCC)c1 ?
Anthrax LF inh2: 25.0; BoNT A protease: 44.2*; BoNT F protease: inconclusive; Autofluor counter: 22485*

What do the screens show for `CC(C)C[C@@H](CN1CCC[C@H]1CN1C(=O)C(=O)NC[C@@H]1Cc1ccccc1)N1C[C@H](Cc2ccccc2)N(CC2CCCCCC2)C(=O)C1=O`?
Anthrax LF inh2: -1.5; BoNT A protease: -0.9; BoNT F protease: -6.3; Autofluor counter: 5142
